# Screens from PubChem.
# MPTP inh: blocks calcium-induced mitochondrial swelling. inhibition, % at 10 µM. isolated mouse mitochondria, Ca2+ swelling absorbance, 30 min. AID 602449. 360,000 compounds, 1.4% hits;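 active = inhibition of 50% or more, scaled per plate between neutral and stimulator controls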;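 also: 0% = DMSO wells given calcium and 100% = 1 mM EGTA wells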
# Calb FLC: C. albicans growth modulation with fluconazole; C. albicans CaCi-2 (fluconazole-resistant clinical isolate) + fluconazole, Alamar Blue growth, 48 h; 300,000 compounds, 0.57% hits; AID 1979; growth inhibition, % (concentration not given with the values);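 active = growth inhibition above about 58% in most replicates, limit read from the data, passing the limit was not always enough; inconclusive = exactly half the replicates above a set limit; inactive = most replicates below a set limit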;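 also: all wells also contain fluconazole at 8 µg/ml as a sub-toxic cotreatment; 0% = median of DMSO wells and 100% = median of geldanamycin control wells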
# Mdm2-MdmX inh: disrupts the human Mdm2-MdmX interaction; 330,000 compounds, 3% hits; O15151+Q00987; inhibition, % at 8 µM; SaOS-2 split-luciferase Mdm2/MdmX complementation, luminescence;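 active = inhibition of at least 50% at 8 µM in the primary screen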
# Target sequence (O15151 whole entry, looked up): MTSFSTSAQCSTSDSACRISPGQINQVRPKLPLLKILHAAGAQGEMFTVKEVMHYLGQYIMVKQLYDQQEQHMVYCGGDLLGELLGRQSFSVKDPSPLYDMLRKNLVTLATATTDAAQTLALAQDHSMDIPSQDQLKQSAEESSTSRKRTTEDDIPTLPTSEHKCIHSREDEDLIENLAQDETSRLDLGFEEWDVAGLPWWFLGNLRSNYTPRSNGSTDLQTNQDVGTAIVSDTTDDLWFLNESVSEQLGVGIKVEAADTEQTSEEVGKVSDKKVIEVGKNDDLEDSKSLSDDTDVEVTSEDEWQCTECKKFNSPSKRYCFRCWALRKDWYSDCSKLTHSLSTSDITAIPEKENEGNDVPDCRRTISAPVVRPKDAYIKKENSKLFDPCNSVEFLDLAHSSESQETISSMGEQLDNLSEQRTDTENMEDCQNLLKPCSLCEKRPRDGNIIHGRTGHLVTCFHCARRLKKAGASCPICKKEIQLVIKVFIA
# Target sequence (Q00987 whole entry, looked up): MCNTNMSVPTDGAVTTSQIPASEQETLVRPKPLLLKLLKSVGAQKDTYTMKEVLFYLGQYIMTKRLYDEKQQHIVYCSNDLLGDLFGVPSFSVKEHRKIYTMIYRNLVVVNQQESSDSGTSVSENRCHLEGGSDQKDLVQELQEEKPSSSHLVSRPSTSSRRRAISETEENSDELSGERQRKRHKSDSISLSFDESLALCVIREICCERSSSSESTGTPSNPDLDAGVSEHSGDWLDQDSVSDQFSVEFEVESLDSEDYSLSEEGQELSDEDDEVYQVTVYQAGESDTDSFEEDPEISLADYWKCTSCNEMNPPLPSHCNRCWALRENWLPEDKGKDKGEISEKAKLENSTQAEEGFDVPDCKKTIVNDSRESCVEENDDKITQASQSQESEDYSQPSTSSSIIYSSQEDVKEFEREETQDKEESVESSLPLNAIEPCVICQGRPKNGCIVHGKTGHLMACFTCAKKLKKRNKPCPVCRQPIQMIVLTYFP
# CSC inhib: cancer stem cell inhibition; cancer stem cell-like cells viability, luminescence; inhibition, % at 7.5 µM; 300,000 compounds, 1.1% hits; AID 2717; in the data active = inhibition above about 75%; inconclusive = no clear call, values can overlap the other calls; tested in HMLE shEcad cells
# Beta cell apopt: blocks beta cell apoptosis; INS-1E cytokine-induced death, ATP luminescence, 48 h; percent of positive-control rescue, neutral wells zero; protection from apoptosis, % (concentration not given with the values); 300,000 compounds, 0.8% hits; AID 435005;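 active = Every replicate reaches about 75%, or at least half do and their mean reaches it too, limit read from the data; inconclusive = At least half of replicates reach the limit but their mean does not; inactive = Under half of replicates reach the limit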;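 also: 0% = cytokine-treated negative control wells and 100% = positive control rescue; higher means more ATP so stronger rescue from cytokine killing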
# Mdm2-MdmX conf: confirmation of human Mdm2/MdmX interaction inhibitors; shares compounds with Mdm2-MdmX inh; AID 489028; Mdm2-MdmX binding, luminescent assay; 10,000 compounds, 55% hits; inhibition, % at 8 µM; in the data active = inhibition above about 40%
# FLuc counter: counter-screen for Mdm2/MdmX inhibitors: full-length luciferase; inhibition, % at 8 µM; SaOS-2 full-length luciferase counterscreen, luminescence; 6,200 compounds, 77% hits; shares compounds with Mdm2-MdmX inh;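 active = mean inhibition at 8 µM reaching about 37%, which flags the compound as non-specific, limit read from the data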;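 also: p53-null SaOS-2 cells with luciferase driven by a doxycycline-inducible promoter; compound on cells about two nights before reading with doxycycline added after day one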
# * = called active by the depositor; u = inconclusive; x = not tested or not shown; + = active, no number. This is a sample that favours compounds with a hit; in the whole collection about 4.8% have one here.
SMILES,MPTP inh,Calb FLC,Mdm2-MdmX inh,CSC inhib,Beta cell apopt,Mdm2-MdmX conf,FLuc counter
Cc1cccc(NC(=S)N(CCN(C)C)Cc2cccs2)c1,0.3,0.5,12.5,-2.9,-3.4,x,x
Cc1ccc(S(=O)(=O)c2c(C)nn(C(C)(C)C)c2OC(=O)C2CCCC2)cc1,-2.9,-3.9,69.9*,32.7,-12.3,23.6,x
Cc1nnc2c(NCCc3ccccc3)nc3ccccc3n12,1.1,-12.6,57.2*,-7.3,-2.6,14.6,x
FC(F)(F)c1cc(CCN2CCNC[C@H]2Cc2cccc3ccccc23)cc(C(F)(F)F)c1,-1.7,2.2,100.2*,u,5.4,36.1,74.8*
COc1ccccc1C(C[N+](=O)[O-])c1c(N)n(C)c(=O)n(C)c1=O (stereo not drawn),2.5,39.4*,55.2*,55.0,39.3,56.6*,48.9*
CCc1ccc(-c2nc(CN3CCC(C(=O)NCc4ccc(F)cc4)CC3)c(C)o2)cc1,1.6,-8.6,57.8*,16.0,10.9,42.0*,66.6*
CC1=CC(C)[C@H](/C=N/n2c(=O)[nH]c3c([nH]c4ccc(Br)cc43)c2=O)C(C)C1 (stereo partly drawn),12.1,-7.2,97.7*,+,61.3,18.4,x
O=C(CCCN1C(=O)/C(=C\c2cccs2)SC1=S)Nc1cccnc1,2.3,-0.2,78.4*,-3.5,-7.5,79.5*,25.5
COc1ccc(NC(=O)c2ccccc2NC(=O)CSc2ccc(Cl)cc2)cc1,0.8,-4.7,83.9*,-5.9,4.4,43.0*,70.7*
CCc1c(C)sc2nc(C(C)C)nc(SCC(=O)N3CCc4ccccc4C3)c12,x,-3.9,94.7*,191.7*,104.8*,57.5*,74.3*
COc1ccc(Cl)c2sc(NC(=O)C3=COCCO3)nc12,-1.2,15.6,54.2*,5.7,0.8,24.4,x
COc1ccccc1NS(=O)(=O)c1cccc(C(=O)NNC(=O)C(C)NC(=O)c2ccco2)c1 (stereo not drawn),-0.9,x,-14.9,-0.9,-7.4,x,x
O=C(O)C(Cc1ccccc1)N1C(=O)C=CC1=O (stereo not drawn),-3.2,x,x,x,x,x,x
CCN1CCN(C(=O)CCNC(=O)Cn2cnc3ccccc3c2=O)CC1,-0.1,4.7,-18.7,-8.6,-9.0,x,x
CC(C)OCCCn1c(=N)c(C(N)=S)cc2c(=O)n3ccccc3nc21,1.7,-9.8,61.1*,2.8,x,30.1,x
CN1C(=O)C(O)(C2COC(C)(C)CC2=O)c2cc(Br)ccc21 (stereo not drawn),0.9,-0.9,52.9*,33.6,-5.3,28.6,x
O=C(Cc1cc(C(F)(F)F)cc(C(F)(F)F)c1)Nc1c(-c2ccccc2)[nH][nH]c1=O,2.5,x,x,x,x,x,x
CCOc1ccc(C(=O)COC(=O)Cc2n[nH]c(=O)c3ccccc23)cc1,-3.1,-4.1,56.6*,56.2,31.3,75.4*,51.3*
CCc1nnc(NC(=O)c2ccc(S(=O)(=O)N3CCCC(C)C3)cc2)s1 (stereo not drawn),-1.4,-5.0,16.4,x,-8.7,x,x
O=C(CCN1CCN(c2ccccc2)CC1)N/N=C/c1ccccc1O,-3.2,37.3,59.6*,38.5,30.1,56.1*,56.5*
O=C(C1CCCO1)N1CCN(S(=O)(=O)c2cc(C(F)(F)F)ccc2Cl)CC1 (stereo not drawn),0.3,x,-6.4,x,x,x,x
CCn1c(SCC(=O)Nc2cccc(NC(C)=O)c2)nc2c([nH]c3ccccc32)c1=O,1.2,-3.7,78.0*,-7.9,x,30.6,x
O=C(Nc1ccc(Cc2ccncc2)cc1)c1cccc([N+](=O)[O-])c1,18.4,-2.9,19.1,44.7,-3.4,x,x
COc1cccc(/C=N/Nc2nc(Nc3ccc([N+](=O)[O-])cc3)nc(N3CCCC3)n2)c1O,0.4,72.1*,96.1*,x,59.9,89.4*,39.1*
O=[N+]([O-])CC(c1ccc(F)cc1)c1c[nH]c2ccccc12 (stereo not drawn),1.1,-1.3,62.8*,58.1,-5.4,65.8*,41.7*
SMILES,MPTP inh,Calb FLC,Mdm2-MdmX inh,CSC inhib,Beta cell apopt,Mdm2-MdmX conf,FLuc counter
O=C(/C=C/c1ccccc1)NC(=S)Nc1ccc2c3c(cccc13)CC2,2.7,2.9,59.4*,7.6,13.3,12.4,x
COC(=O)c1cccc(NS(=O)(=O)c2cccs2)c1C,3.0,2.2,x,-17.0,-5.1,x,x
COc1cc(OC)nc(C(NC(=O)C2CCN(Cc3c[nH]c4ccccc34)CC2)c2ccc(Cl)cc2)n1 (stereo not drawn),1.8,x,x,x,x,x,x
COC(=O)[C@]12CCCCC=C1N(Cc1ccc3c(c1)OCO3)C(=O)[C@H](CC(=O)NCc1ccccc1)C2,2.0,x,x,x,x,x,x
CCOc1ccc(-c2nc(N)ncc2Oc2ccc(OC)cc2)c(O)c1,1.2,-9.5,13.5,-1.1,-21.6,x,x
COCCNC(=O)c1cc(-c2ccccc2)sc1N,-2.9,x,x,x,x,x,x
COc1ccc(Cl)cc1-c1cc(C(=O)NCc2cccc(C(F)(F)F)c2)[nH]n1,1.0,x,x,x,x,x,x
COc1ccc(NC(=O)c2cc(-c3ccccc3Cl)on2)cc1,-1.0,-2.9,-28.5,33.5,1.0,x,x
Cc1ccccc1CS(=O)(=O)c1nnc([C@H](Cc2ccccc2)NC(=O)OC(C)(C)C)o1,-1.6,-7.7,100.4*,99.2*,93.2*,52.8*,0.6
Cc1ccc(C(=O)O/N=C(\N)c2ccc(Br)cc2)cc1,0.1,1.2,98.0*,-3.9,-0.3,29.4,x
COc1cc(NC(=O)CSc2nc3[nH]ncc3c(=O)n2-c2ccc(Cl)cc2)cc(OC)c1,0.8,15.9,58.9*,15.2,x,24.6,x
CCOC(=O)Oc1c(OC)cc(C(=O)O[C@@H]2C[C@@H]3CN4CCc5c([nH]c6cc(OC)ccc56)[C@H]4C[C@@H]3[C@H](C(=O)OC)[C@H]2OC)cc1OC,1.1,x,87.7*,15.2,6.2,57.5*,49.0*
CN(C)CCCN1c2ccc(O)cc2Sc2ccc(Cl)cc21,1.1,x,x,x,x,x,x
O=C1C=C(Nc2ccccc2)c2ccccc2C1=O,4.1,-3.8,52.7*,x,x,30.2,x
O=C1CC(c2ccccc2F)c2cc3c(cc2N1)CCC3 (stereo not drawn),-0.2,10.6,58.0*,x,x,58.0*,57.2*
COc1ccc(Cl)cc1NC(=O)Nc1cccc([N+](=O)[O-])c1C,45.1,-5.6,53.1*,-3.0,15.0,29.1,x
C[C@H](CO)N1C[C@H](C)[C@H](CN(C)C(=O)C2CC2)OCc2cnnn2CCCC1=O,-1.7,x,x,x,x,x,x
CCOC(=O)Cn1c2ccc(OC)cc2c2nc3ccccc3nc21,1.3,-3.6,70.4*,6.7,x,25.4,x
O=C1C=C(NCc2ccc(Cl)cc2)CC(c2ccco2)C1 (stereo not drawn),-0.9,-12.8,-23.8,-2.9,-0.6,x,x
NNc1nc2c(-c3cccc(C(F)(F)F)c3)nnn2c2ccccc12,1.4,11.7,56.0*,50.1,25.8,22.1,x
CC(C)n1c(=O)c2ccccc2n1Cc1cn(Cc2cccnc2)nn1,-0.4,x,x,x,x,x,x
COc1cccc(CN2CCN(c3ncccn3)CC2)c1OC,0.7,13.7,-16.7,-0.5,-7.0,x,x
CCn1ncc(C2=NOC(C(=O)NCc3ccccc3)C2)c1C (stereo not drawn),-1.8,1.7,61.9*,69.3,5.7,52.0*,83.7*
